Measured values taken from PubChem BioAssay (Tox21).
Where “and” joins values, the source holds several entries; their conditions need not be identical. Identical values can stand only once. Inconclusive results are not listed. Calls of active or inactive are those of the source. Unless noted, the call rests on the fitted dose curve.

Columns and labels:
[1] = Nuclear factor erythroid 2-related factor 2/antioxidant responsive element (Nrf2/ARE) small molecule agonists: qHTS cell viability counter screen in human keratinocytes (AID 1919968; active means well fitted curve in the direction sought with a large enough effect in the repeat runs; an effect the other way counts as inactive or inconclusive; further: nearly all actives have a fitted effect of over 55% in size)
Procedure, shortened: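 Cytotoxicity was multiplexed with the Nrf2/ARE luciferase assay in the same wells. Stably transfected HaCaT keratinocytes were treated with test compounds for 23 h at 37 C. Cell viability was then measured by CellTiter-Fluor fluorescence.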

[2] = Nuclear factor erythroid 2-related factor 2/antioxidant responsive element (Nrf2/ARE) small molecule agonists: luciferase reporter gene qHTS assay in human keratinocytes (AID 1919969); further: nearly all actives have a fitted effect of over 35% in size; further: potency means the concentration at half of the fitted maximal effect
[3] = molecular target: Gonadotropin-releasing hormone receptor (Homo sapiens) (UniProt P30968); experiment: Human gonadotropin-releasing hormone receptor (GnRHR) small molecule agonists, calcium flux assay in GnRHR-HEK293 cells (AID 1920063); further: nearly all actives have a fitted effect of over 35% in size
Procedure, shortened: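 Agonist activity was measured as intracellular calcium flux in HEK293 cells engineered to stably express human GnRHR. After dye loading for 1 hour at 37 C, compounds in DMSO were added and fluorescence was followed for 3 minutes.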

[4] = molecular target: KiSS-1 receptor (Homo sapiens) (UniProt Q969F8); experiment: Human kisspeptin (KISS1R) small molecule agonists, calcium flux assay in KISS1R-HEK293 cells (AID 1920064; active means well fitted curve in the direction sought with a large enough effect in the repeat runs; an effect the other way counts as inactive or inconclusive)
Procedure, shortened: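 Agonist activity is monitored as intracellular calcium rise in engineered HEK293 cells carrying human KISS1R. Cells are dye-loaded for 1 h at 37 C before compound addition, and fluorescence is recorded for 3 min.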

[5] = G protein-coupled receptor (GPCR) small molecule agonists, calcium flux assay: HEK293 wild type cell line counter screen (AID 1920065)
Procedure, shortened: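 Seed cells, incubate 18 h (37 C, 5% CO2); add calcium dye, 1 h at 37 C; pin-transfer compounds, ATP control or DMSO; read fluorescence 480/540 nm each second for 3 min.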

[6] = p53 small molecule agonists, cell-based qHTS assay with human liver microsomes (AID 1963577);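 further: p53 response element beta-lactamase reporter cells with liver microsomes plus NADPH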
Procedure, shortened: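 Reporter activation was measured by LiveBLAzer fluorescence intensity in p53RE-bla cells, which had been exposed to compounds for 16 h at 37 C alongside 0.5 mg/mL human liver microsomes and 0.5 mg/mL NADPH (final concentrations).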

[7] = p53 small molecule agonists, cell-based qHTS assay with rat liver microsomes (AID 1963578)
Procedure, shortened: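 Compound in DMSO added to p53RE-bla cells 5 h post-plating; rat microsomes/NADPH 0.5 mg/mL final; 16 h, 37 C; LiveBLAzer 2 h RT.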

[8] = p53 small molecule agonists, cell-based qHTS assay with human liver microsomes: qHTS cell viability counter screen (AID 1963579); further: nearly all actives have a fitted effect of over 45% in size
Procedure, shortened: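 HLM-supplemented (0.5 mg/mL final) and NADPH-supplemented (0.5 mg/mL final) p53RE-bla cultures, 4,000 cells per well, were dosed with compounds in DMSO for 16 h at 37 C; luminescent ATP detection (CellTiter-Glo, 30 min, room temperature) quantified surviving cells.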

[9] = p53 small molecule agonists, cell-based qHTS assay with rat liver microsomes: qHTS cell viability counter screen (AID 1963580); further: nearly all actives have a fitted effect of over 45% in size
Procedure, shortened: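 After the beta-lactamase ratio was read, CellTiter-Glo was added to the same wells and luminescence measured at 30 min; cells had been treated 16 h at 37 C with compounds, rat liver microsomes and NADPH (0.5 mg/mL final each).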

[10] = p53 small molecule agonists, cell-based qHTS assay: qHTS cell viability counter screen (AID 1963581); further: nearly all actives have a fitted effect of over 45% in size
Procedure, shortened: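 Viability was counter-screened in parallel with the p53 agonist reporter by measuring intracellular ATP luminescence in the same HCT-116 p53RE-bla wells after 16 h compound treatment at 37 C.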

[11] = molecular target: 5-hydroxytryptamine receptor 2A (Homo sapiens) (UniProt P28223); experiment: 5-hydroxytryptamine receptor 2A (HTR2A) small molecule agonists, cell-based qHTS assay (AID 1963587); further: nearly all actives have a fitted effect of over 30% in size
Procedure, shortened: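 CHO cells stably expressing human HTR2A, plated 18 h, loaded with calcium dye 1 h at 37 C. Agonist mode: compounds added and intracellular calcium fluorescence recorded kinetically for 2 min at 1 sec intervals.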

[12] = molecular target: Muscarinic acetylcholine receptor M1 (Homo sapiens) (UniProt P11229); experiment: Cholinergic receptor muscarinic 1 (CHRM1) small molecule antagonists, cell-based qHTS assay (AID 1963588); further: nearly all actives have a fitted effect of over 40% in size
Procedure, shortened: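 Compounds were tested at 15 concentrations in three independent runs. Dye-loaded CHRM1-CHO cells were exposed 5 min at room temperature before stimulation by acetylcholine added at 50nM. Intracellular calcium was read kinetically on FDSS for 3 min.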

[13] = molecular target: Muscarinic acetylcholine receptor M1 (Homo sapiens) (UniProt P11229); experiment: Cholinergic receptor muscarinic 1 (CHRM1) small molecule agonists, cell-based qHTS assay (AID 1963589); further: nearly all actives have a fitted effect of over 35% in size
Procedure, shortened: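 Cells were plated and incubated 18 h at 37 C/5% CO2, loaded with calcium dye for 1 h at 37 C, then treated with compounds in DMSO. Fluorescence was recorded kinetically at 1 sec intervals.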

[14] = cAMP Responsive Elements (CRE) small molecule agonists, cell-based qHTS assay (AID 1963590)
Procedure, shortened: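 Cells carrying a CRE-driven beta-lactamase reporter (HEK 293T) are seeded, incubated overnight (18 h), and treated with test compounds for 3 h at 37 C; reporter activity is then detected with a FRET substrate after 2 h at room temperature.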

[15] = cAMP Responsive Elements (CRE) small molecule antagonists, cell-based qHTS assay (AID 1963591; active means well fitted inhibition curve with a large enough effect in the signal ratio in the repeat runs, not every such curve was filed as active; the % refers to the signal ratio)
Procedure, shortened: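 Cells (CRE-bla HEK 293T, DMEM with 10% dialyzed FBS and 25 mM HEPES) are seeded and incubated 18 h. Compounds are added with NKH477 agonist at 0.25 uM final for 3 h, then FRET substrate for 2 h.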

[16] = molecular target: Beta-2 adrenergic receptor (Homo sapiens) (UniProt P07550); experiment: Adrenergic beta2 receptor (ADRB2) small molecule antagonists, cell-based qHTS assay (AID 1963592); further: series mostly up to about 92 µM; nearly all actives have a fitted effect of over 50% in size
Procedure, shortened: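 Assay format: CHO-ADRB2 cells, 18-20hr seeding at 37C/5% CO2, then compound plus 1nM isoproterenol agonist mix for 0.5hr RT. Homogeneous time-resolved fluorescence cAMP detection after 1hr, expressed as 665/615 nm ratio.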

[17] = molecular target: D(2) dopamine receptor (Homo sapiens) (UniProt P14416); experiment: Dopamine D2 receptor (DRD2) small molecule agonists, cell-based qHTS assay (AID 1963594); further: nearly all actives have a fitted effect of over 35% in size
Procedure, shortened: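 HEK293 cells stably expressing human DRD2, pre-treated with PDE inhibitor Ro20-1724 (0.1 mM final) and compound 10 min at room temperature, then stimulated with NKH477 (200nM […]) for 30 min. cAMP read by HTRF (665/620 nm).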

[18] = molecular target: D(2) dopamine receptor (Homo sapiens) (UniProt P14416); experiment: Dopamine D2 receptor (DRD2) small molecule antagonists, cell-based qHTS assay (AID 1963595; active means well fitted inhibition curve with a large enough effect in the signal ratio in the repeat runs, with a control signal flat; the % refers to the signal ratio)
Procedure, shortened: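 Human DRD2 antagonist qHTS measuring cAMP by HTRF. The cells are exposed to compound for 10 min, then to NKH477 (200 nM) and quinpirole (12 nM) for 30 min at RT, with Ro20-1724 (0.1 mM) present throughout.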

[19] = molecular target: 5-hydroxytryptamine receptor 2A (Homo sapiens) (UniProt P28223); experiment: 5-hydroxytryptamine receptor 2A (HTR2A) small molecule antagonists, cell-based qHTS assay (AID 1963586); further: nearly all actives have a fitted effect of over 45% in size
Procedure, shortened: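 CHO cells stably expressing human HTR2A were plated for 18 h at 37 C, then loaded with calcium dye for 1 h. Compounds were preincubated 5 min at room temperature before DOI (4 nM solution) was added. Kinetic fluorescence was read for 3 min.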

[20] = p53 small molecule agonists, cell-based qHTS assay (AID 1963582; active means well fitted activation curve with a large enough effect in the signal ratio in the repeat runs, not every such curve was filed as active; the % refers to the signal ratio)
Procedure, shortened: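 Cells carrying a p53-responsive bla reporter are treated with test compounds for 16 h at 37 C; beta-lactamase activity is then detected with LiveBLAzer B/G FRET substrate after 2 h at room temperature.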

Measured: Potency

5-hydroxytryptamine receptor 2A (Homo sapiens), sequence (P28223 whole entry, looked up): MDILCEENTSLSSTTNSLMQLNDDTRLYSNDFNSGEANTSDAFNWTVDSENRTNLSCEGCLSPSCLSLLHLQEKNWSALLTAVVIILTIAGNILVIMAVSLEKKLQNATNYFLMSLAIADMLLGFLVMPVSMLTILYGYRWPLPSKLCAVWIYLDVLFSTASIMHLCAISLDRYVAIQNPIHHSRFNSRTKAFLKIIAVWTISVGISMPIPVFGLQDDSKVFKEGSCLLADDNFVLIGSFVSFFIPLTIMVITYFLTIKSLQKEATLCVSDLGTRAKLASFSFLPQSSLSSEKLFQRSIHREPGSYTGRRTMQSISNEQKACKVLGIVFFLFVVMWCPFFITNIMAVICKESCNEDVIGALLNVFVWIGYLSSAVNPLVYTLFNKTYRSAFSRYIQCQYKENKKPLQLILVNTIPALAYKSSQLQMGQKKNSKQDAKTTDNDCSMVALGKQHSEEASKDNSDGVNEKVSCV
KiSS-1 receptor (Homo sapiens), sequence (Q969F8 whole entry, looked up): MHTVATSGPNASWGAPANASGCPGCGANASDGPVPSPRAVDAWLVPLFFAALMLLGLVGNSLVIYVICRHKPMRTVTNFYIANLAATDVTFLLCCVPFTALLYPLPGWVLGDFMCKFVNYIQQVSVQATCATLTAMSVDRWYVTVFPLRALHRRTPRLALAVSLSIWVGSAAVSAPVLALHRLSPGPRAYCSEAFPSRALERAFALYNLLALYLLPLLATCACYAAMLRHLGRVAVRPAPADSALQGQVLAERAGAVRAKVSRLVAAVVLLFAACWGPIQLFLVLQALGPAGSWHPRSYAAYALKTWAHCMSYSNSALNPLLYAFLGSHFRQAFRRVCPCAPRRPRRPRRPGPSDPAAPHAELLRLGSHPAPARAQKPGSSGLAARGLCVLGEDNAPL
Gonadotropin-releasing hormone receptor (Homo sapiens), sequence (P30968 whole entry, looked up): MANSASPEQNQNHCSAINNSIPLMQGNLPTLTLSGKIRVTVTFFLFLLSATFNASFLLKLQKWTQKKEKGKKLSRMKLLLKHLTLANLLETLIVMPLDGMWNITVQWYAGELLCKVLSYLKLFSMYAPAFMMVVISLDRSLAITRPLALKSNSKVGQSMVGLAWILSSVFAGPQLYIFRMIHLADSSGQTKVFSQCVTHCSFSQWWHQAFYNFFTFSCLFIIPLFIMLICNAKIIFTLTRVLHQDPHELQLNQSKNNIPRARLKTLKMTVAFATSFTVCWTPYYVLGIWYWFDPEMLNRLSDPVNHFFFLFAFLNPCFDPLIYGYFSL
D(2) dopamine receptor (Homo sapiens), sequence (P14416 whole entry, looked up): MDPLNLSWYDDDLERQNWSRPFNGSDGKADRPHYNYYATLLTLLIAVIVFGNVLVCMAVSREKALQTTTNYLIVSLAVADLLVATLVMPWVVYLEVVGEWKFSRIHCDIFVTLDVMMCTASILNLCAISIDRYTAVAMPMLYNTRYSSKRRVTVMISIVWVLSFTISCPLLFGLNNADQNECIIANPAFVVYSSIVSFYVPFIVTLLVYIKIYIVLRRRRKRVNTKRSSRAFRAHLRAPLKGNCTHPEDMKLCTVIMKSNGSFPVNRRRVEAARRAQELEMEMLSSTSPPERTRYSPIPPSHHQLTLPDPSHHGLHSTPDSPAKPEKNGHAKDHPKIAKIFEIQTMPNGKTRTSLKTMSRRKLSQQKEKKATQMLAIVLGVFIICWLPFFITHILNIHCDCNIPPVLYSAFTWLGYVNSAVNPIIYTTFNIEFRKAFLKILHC
Muscarinic acetylcholine receptor M1 (Homo sapiens), sequence (P11229 whole entry, looked up): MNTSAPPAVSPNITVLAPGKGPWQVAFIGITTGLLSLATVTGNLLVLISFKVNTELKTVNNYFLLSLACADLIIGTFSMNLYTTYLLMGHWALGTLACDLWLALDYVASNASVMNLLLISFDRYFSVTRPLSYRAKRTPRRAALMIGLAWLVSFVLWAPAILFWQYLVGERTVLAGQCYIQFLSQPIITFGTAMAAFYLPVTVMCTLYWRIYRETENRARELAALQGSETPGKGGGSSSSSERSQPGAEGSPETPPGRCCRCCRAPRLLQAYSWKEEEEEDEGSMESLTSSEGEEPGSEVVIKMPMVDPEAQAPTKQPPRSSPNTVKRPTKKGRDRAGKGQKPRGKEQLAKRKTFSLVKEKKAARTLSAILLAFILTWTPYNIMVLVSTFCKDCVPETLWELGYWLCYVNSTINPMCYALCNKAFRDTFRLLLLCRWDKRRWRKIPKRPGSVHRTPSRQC
Beta-2 adrenergic receptor (Homo sapiens), sequence (P07550 whole entry, looked up): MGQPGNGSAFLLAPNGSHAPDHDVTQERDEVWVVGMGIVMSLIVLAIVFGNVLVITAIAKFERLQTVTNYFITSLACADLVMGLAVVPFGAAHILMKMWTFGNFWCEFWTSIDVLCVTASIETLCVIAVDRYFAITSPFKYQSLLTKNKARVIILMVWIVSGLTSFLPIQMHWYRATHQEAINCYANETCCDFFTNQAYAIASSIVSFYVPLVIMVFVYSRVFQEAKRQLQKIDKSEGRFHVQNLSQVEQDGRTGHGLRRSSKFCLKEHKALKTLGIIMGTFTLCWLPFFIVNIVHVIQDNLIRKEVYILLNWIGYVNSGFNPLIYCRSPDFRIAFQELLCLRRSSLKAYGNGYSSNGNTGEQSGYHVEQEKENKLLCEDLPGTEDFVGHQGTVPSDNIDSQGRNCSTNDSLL

CC(=O)CC(c1ccc(Cl)cc1)c1c(O)c2ccccc2oc1=O (stereo unspecified)
not listed: [19] | [20]
inactive: all other assays above

CC(C)Oc1cc(-n2nc(C(C)(C)C)oc2=O)c(Cl)cc1Cl
not listed: [15] | [20]
inactive: all other assays above

NC(=O)O
not listed: [20]
inactive: all other assays above

CC(C)c1cccc(C(C)C)c1O
not listed: [11] | [12] | [13] | [19]
inactive: all other assays above

CCCCOCC1CO1 (stereo unspecified)
not listed: [17] | [20]
inactive: all other assays above

CCOCN(C(=O)CCl)c1c(C)cccc1CC
active: [2] 25.8 µM and 68.6 µM
not listed: [12] | [14] | [15] | [20]
inactive: all other assays above

C/C=C/c1ccc2c(c1)OCO2
not listed: [11] | [12] | [13] | [19]
inactive: all other assays above
